For 14 compounds, outcome and AC50 results are on record in PubChem BioAssay (EPA / NIEHS).

Records with an inconclusive call do not appear. The source made the active and inactive calls. The calls were made as follows, unless noted: active = hit-call score of the fitted dose curve at least 0.9, where 1 is the maximum; inactive = score below 0.9.

Experiment [1] addresses rat Thyrotropin Releasing Hormone Receptor (TRH), Trhr (gene 25570) (UniProt Q01717). Description: NVS_GPCR_rTRH: NovaScreen (NVS) G Protein-Coupled Receptor Assay for rat Thyrotropin Releasing Hormone Receptor (TRH) (AID 2283329; active = hit-call score of the fitted dose curve at least 0.9, where 1 is the maximum;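 also: hit means lower bound tracer signal versus DMSO baseline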). The method, boiled down: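 Rat forebrain membrane prep, radioligand displacement, filter scintillation readout at 4 h. Single conc 25 uM, duplicate; actives retested as concentration series. DMSO = negative control/baseline.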

Experiment [2] has as its target Bile acid receptor (Homo sapiens) (UniProt Q96RI1). Description: OT_FXR_FXRSRC1_1440: Odyssey Thera (OT) 24-hour HEK293T Protein-Complementation Assay for Farnesoid X receptor/SRC-1 Co-activator (AID 2283384; active = hit-call score of the fitted dose curve at least 0.9, where 1 is the maximum). The gist of the method:
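Cell-based binding reporter: interaction of FXR with SRC-1 brings reporter fragments together, giving a fluorescence signal read 24 h after dosing of HEK293T cells.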

The target in experiment [3] is human Retinoic Acid Receptor beta (RARb), RARB (gene 5915) (UniProt P10826). Description: ATG_RARb_TRANS: Attagene TRANS-FACTORIAL HepG2 Assay for human Retinoic Acid Receptor beta (AID 2283004; active = hit-call score of the fitted dose curve at least 0.9, where 1 is the maximum). The method, boiled down:
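Induction of reporter mRNA from a chimeric RARb-Gal4 construct was measured by RT-PCR, FAM labelling, HpaI digestion and capillary electrophoresis. Measurements followed 24 h compound treatment of transiently transfected human HepG2 liver cells, with DMSO as baseline.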

The target of experiment [4] is human Retinoic Acid Receptor gamma (RARg), RARG (gene 5916) (UniProt P13631). Description: ATG_RARg_TRANS: Attagene TRANS-FACTORIAL HepG2 Assay for human Retinoic Acid Receptor gamma (RARg) (AID 2283009; active = hit-call score of the fitted dose curve at least 0.9, where 1 is the maximum). The method, boiled down: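 HepG2, RARg-GAL4 TRANS system, 24 h exposure; reporter mRNA by RT-PCR + CE fluorescence; increase over DMSO.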
Chain of human Retinoic Acid Receptor gamma (RARg), RARG (gene 5916) (P13631 whole entry, looked up, the tested form may be a part): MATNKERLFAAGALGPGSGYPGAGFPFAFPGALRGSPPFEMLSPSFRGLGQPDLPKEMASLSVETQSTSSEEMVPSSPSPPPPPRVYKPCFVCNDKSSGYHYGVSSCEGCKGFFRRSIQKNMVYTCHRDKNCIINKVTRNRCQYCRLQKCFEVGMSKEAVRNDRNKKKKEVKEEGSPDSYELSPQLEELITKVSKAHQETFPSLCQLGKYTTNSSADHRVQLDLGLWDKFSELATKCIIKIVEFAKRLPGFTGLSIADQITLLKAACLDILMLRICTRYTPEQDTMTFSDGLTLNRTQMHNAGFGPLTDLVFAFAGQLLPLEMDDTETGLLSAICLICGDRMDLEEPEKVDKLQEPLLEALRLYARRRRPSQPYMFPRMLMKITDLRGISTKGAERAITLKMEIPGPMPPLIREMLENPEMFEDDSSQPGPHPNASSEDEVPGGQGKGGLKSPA
The target in experiment [5] is Retinoic acid receptor alpha (Homo sapiens) (UniProt P10276). In words: ATG_RARa_TRANS: Attagene TRANS-FACTORIAL HepG2 Assay for human Retinoic Acid Receptor alpha (RARa) (AID 2283005; active = hit-call score of the fitted dose curve at least 0.9, where 1 is the maximum). The gist of the method:
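Reporter transcripts, measured by RT-PCR with fluorescent labeling and capillary electrophoresis after 24 h dosing, reflect activity of an exogenous human RARa–GAL4 fusion in transiently transfected HepG2. Fitted for increase relative to DMSO.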

Experiment [6] in a line: BSK_BT_PBMCCytotoxicity: PBMC Cytotoxicity Assessment in the BioMAP Diversity Plus: BT Assay (AID 2284225).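 Also: PBMC viability measured by Alamar Blue dye reduction fluorescence.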 The note with it: primary human B cells with PBMC. The method, boiled down:
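75,000 cells/well; cpd 1 h → SEB + TSST-1 (20 ng/mL final each) → 90 h → Alamar Blue 6 h → fluor. 546/580 nm. DMSO = neg. control/baseline.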

Read-out in experiment [7]: Secreted IgG (sIgG), gene 3500
Description: BSK_BT_sIgG: BioMAP Diversity Plus: BT Assay for Secreted IgG (sIgG) Biomarker Activity (AID 2284226). The note with it: primary human B cells with PBMC. The method, boiled down:
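Secreted IgG from a human primary B cell–PBMC co-culture was measured by ELISA 24 hours after dosing, with DMSO defining baseline activity.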

Read-out in experiment [8]: Tumor necrosis factor (Homo sapiens) (UniProt P01375)
Description: BSK_BT_xTNFa: BioMAP Diversity Plus: BT Assay for Tumor necrosis factor alpha (TNF-alpha) Biomarker Activity (AID 2284230). The note with it: primary human B cells with PBMC. The method, boiled down:
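Compounds were added to a B cell plus PBMC co-culture, and after 24 h secreted TNF-alpha was quantified with Luminex xMAP technology, with responses fitted upward from the DMSO control.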

Read-out in experiment [9]: Vascular cell adhesion molecule 1 (VCAM1), VCAM1 (gene 7412)
In words: BSK_MyoF_VCAM1: BioMAP Diversity Plus: MyoF Assay for Vascular cell adhesion molecule 1 (VCAM1) Biomarker Activity (AID 2284231). The note with it: primary human lung fibroblasts. The gist of the method:
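ELISA readout of VCAM-1 on human lung fibroblast cultures 24 hours after dosing, analyzed for signal gain relative to DMSO. Overt cytotoxicity was checked by sulforhodamine B total-protein staining in parallel cultures.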

Read-out in experiment [10]: Collagen III, COL3A1 (gene 1281)
In words: BSK_MyoF_CollagenIII: BioMAP Diversity Plus: MyoF Assay for Collagen III Biomarker Activity (AID 2284239). Conditions: primary human lung fibroblasts. The gist of the method:
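Collagen III biomarker quantified by ELISA in human lung fibroblast cultures 24 h after dosing. Activity fitted in the positive direction against DMSO as baseline.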

Read-out in experiment [11]: Interleukin 17F (IL17F), IL17F (gene 112744)
In words: BSK_BT_xIL17F: BioMAP Diversity Plus: BT Assay for Interleukin 17F (IL17F) Biomarker Activity (AID 2284243). The note with it: primary human B cells with PBMC. The method, boiled down: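 Human B cells co-cultured with PBMC; secreted IL-17F quantified by LumineX xMAP 24 hours after chemical dosing. Activity fitted in the positive direction against DMSO negative control as baseline.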

Read-out in experiment [12]: Actin alpha 1 (ACTA1), ACTA1 (gene 58)
In words: BSK_MyoF_ACTA1: BioMAP Diversity Plus: MyoF Assay for Actin alpha 1 (ACTA1) Biomarker Activity (AID 2284244). The note with it: primary human lung fibroblasts. The gist of the method:
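Measured by ELISA: alpha-smooth muscle actin in human primary lung fibroblasts 24 h after dosing, with DMSO as baseline and upward signal change as the fitted direction.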

Read-out in experiment [13]: Interleukin 2 (IL2), IL2 (gene 3558)
Description: BSK_BT_xIL2: BioMAP Diversity Plus: BT Assay for Interleukin 2 (IL2) Biomarker Activity (AID 2284245). The note with it: primary human B cells with PBMC. The gist of the method: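 Secreted interleukin-2 from human B cell/PBMC co-cultures, measured 24 h post-dosing by Luminex multiplex immunoassay. Upward-direction curve fitting against DMSO baseline.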

Read-out in experiment [14]: Basic fibroblast growth factor (bFGF), FGF2 (gene 2247)
In words: BSK_MyoF_bFGF: BioMAP Diversity Plus: MyoF Assay for Basic fibroblast growth factor (bFGF) Biomarker Activity (AID 2284246). The note with it: primary human lung fibroblasts. The gist of the method: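 In this multiplexed cell system, lung fibroblasts (human primary) receive test chemical for 24 h before ELISA detection of bFGF; DMSO defines baseline and the analysis direction is positive.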

Read-out in experiment [15]: Plasminogen activator inhibitor-1 (PAI1), SERPINE1 (gene 5054)
In words: BSK_MyoF_PAI1: BioMAP Diversity Plus: MyoF Assay for Plasminogen activator inhibitor-1 (PAI1) Biomarker Activity (AID 2284256).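 As to outcome: PAI-1 protein level measured by ELISA in fibroblast cultures; PAI-1 read 24 h after compound addition.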 The note with it: primary human lung fibroblasts. The method, boiled down: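 Human lung fibroblasts (MyoF system) were exposed to test chemicals for 24 h, then PAI-1 was quantified by ELISA. Activity was fitted in the positive (signal-gain) direction relative to DMSO vehicle as baseline.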

Read-out in experiment [16]: Interleukin-8 (IL8), CXCL8 (gene 3576)
In words: BSK_MyoF_IL8: BioMAP Diversity Plus: MyoF Assay for Interleukin-8 (IL8) Biomarker Activity (AID 2284261). The note with it: primary human lung fibroblasts. The method, boiled down: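 IL-8 quantified by ELISA after 24 h compound exposure of primary human lung fibroblasts. SRB staining of parallel cultures flagged cytotoxicity; DMSO served as baseline.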

Read-out in another experiment: Decorin, DCN (gene 1634)
Description: BSK_MyoF_Decorin: BioMAP Diversity Plus: MyoF Assay for Decorin Biomarker Activity (AID 2284265). Conditions: primary human lung fibroblasts. The gist of the method:
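Decorin protein was quantified by ELISA 24 h after chemical addition to primary human lung fibroblasts and analysed as increase over DMSO. Cytotoxicity was tracked in parallel cultures by SRB total-protein staining read at 560 nm.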

A short description of experiment [17]: BSK_MyoF_SRB: Viability Assessment in the BioMAP Diversity Plus: MyoF Assay (AID 2284267).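 Also: total protein by SRB absorbance in parallel cultures as cytotoxicity measure; cells assessed 24 h after compound addition.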 Conditions: primary human lung fibroblasts. The method, boiled down:
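Cytotoxicity in primary human lung fibroblasts is gauged by SRB total-protein staining 24 h after dosing, with DMSO as the negative control.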

Experiment [18] is described as follows: CEETOX_H295R_MTT_cell_viability: Viability Assessment in the CeeTox HT-H295R MTT Assay (AID 2283718). The method, boiled down: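 MTT reduction (0.5 mg/ml, 4 h at 37 C; absorbance at 570 and 650 nm) gave viability as background-corrected percent change versus controls. H295R cells had 48 h forskolin (10 uM) prestimulation, then 48 h chemical exposure at 0.1% DMSO.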

The target of experiment [19] is Androgen receptor (Homo sapiens) (UniProt P10275). Description: ATG_AR_TRANS: Attagene TRANS-FACTORIAL HepG2 Assay for human Androgen Receptor (AR) (AID 2282973; active = hit-call score of the fitted dose curve at least 0.9, where 1 is the maximum). The note with it: HepG2 Attagene TRANS-FACTORIAL AR reporter transcription. The method, boiled down:
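Transcriptional activity of an exogenous AR–Gal4 fusion read as GAL4-UAS reporter transcript levels in transfected human HepG2 cells after 24 h dosing. Detection via RT-PCR, 6-FAM labelling, HpaI digest and capillary electrophoresis; increase over DMSO baseline.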

Chain of Tumor necrosis factor (Homo sapiens) (P01375 whole entry, looked up): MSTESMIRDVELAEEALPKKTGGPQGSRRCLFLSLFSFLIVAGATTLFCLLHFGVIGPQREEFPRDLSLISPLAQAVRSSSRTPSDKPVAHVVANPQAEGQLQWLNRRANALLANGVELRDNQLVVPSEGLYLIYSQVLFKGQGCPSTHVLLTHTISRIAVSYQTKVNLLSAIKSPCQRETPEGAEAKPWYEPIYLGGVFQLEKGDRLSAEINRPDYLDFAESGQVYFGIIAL
Chain of Bile acid receptor (Homo sapiens) (Q96RI1 whole entry, looked up, the tested form may be a part): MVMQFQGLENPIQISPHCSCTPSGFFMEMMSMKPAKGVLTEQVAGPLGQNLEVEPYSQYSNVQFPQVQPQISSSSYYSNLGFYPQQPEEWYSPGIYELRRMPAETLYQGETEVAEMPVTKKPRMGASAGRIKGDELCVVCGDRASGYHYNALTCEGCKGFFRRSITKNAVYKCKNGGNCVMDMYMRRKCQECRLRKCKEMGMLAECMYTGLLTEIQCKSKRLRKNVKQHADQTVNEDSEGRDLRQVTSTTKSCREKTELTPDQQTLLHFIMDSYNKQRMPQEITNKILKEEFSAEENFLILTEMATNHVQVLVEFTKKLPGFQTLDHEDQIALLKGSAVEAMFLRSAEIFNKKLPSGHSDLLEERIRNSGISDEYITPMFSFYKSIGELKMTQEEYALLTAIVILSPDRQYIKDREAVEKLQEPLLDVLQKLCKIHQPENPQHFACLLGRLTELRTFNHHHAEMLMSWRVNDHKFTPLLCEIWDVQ
Chain of human Retinoic Acid Receptor beta (RARb), RARB (gene 5915) (P10826 whole entry, looked up, the tested form may be a part): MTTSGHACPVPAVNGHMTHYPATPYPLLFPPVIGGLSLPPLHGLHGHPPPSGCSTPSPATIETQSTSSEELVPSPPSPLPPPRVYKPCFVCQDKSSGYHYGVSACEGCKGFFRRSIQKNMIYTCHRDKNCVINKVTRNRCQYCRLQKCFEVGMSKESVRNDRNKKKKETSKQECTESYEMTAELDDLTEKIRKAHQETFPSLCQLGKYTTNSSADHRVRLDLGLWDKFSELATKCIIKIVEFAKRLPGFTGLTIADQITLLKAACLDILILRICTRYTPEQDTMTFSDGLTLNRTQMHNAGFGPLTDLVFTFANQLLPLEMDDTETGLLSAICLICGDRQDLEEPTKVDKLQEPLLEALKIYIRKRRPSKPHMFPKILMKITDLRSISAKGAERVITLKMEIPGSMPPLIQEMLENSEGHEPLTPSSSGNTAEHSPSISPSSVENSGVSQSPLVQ
Chain of Retinoic acid receptor alpha (Homo sapiens) (P10276 whole entry, looked up, the tested form may be a part): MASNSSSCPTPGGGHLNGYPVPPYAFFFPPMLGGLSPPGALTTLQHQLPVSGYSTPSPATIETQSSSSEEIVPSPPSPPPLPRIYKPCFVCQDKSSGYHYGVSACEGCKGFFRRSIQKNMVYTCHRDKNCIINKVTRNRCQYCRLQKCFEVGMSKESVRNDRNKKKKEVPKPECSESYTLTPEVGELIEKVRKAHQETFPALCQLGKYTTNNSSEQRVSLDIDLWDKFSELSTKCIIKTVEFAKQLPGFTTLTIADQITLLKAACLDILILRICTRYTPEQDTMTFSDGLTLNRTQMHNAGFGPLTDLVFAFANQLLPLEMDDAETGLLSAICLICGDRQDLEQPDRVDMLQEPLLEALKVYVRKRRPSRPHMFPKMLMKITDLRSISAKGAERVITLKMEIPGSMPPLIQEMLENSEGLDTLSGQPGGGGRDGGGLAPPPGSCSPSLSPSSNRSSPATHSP
Chain of rat Thyrotropin Releasing Hormone Receptor (TRH), Trhr (gene 25570) (Q01717 whole entry, looked up): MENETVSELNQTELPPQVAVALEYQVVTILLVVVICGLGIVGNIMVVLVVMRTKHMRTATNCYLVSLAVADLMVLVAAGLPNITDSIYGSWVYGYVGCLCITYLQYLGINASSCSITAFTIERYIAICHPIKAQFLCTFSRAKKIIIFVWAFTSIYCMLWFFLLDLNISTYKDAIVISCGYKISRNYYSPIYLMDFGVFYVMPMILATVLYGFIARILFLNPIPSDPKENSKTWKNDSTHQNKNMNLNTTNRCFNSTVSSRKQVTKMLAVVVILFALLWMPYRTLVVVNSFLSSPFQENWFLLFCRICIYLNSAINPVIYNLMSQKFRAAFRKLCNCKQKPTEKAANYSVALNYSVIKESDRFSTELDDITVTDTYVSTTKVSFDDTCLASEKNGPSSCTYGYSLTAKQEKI
Chain of Androgen receptor (Homo sapiens) (P10275 whole entry, looked up, the tested form may be a part): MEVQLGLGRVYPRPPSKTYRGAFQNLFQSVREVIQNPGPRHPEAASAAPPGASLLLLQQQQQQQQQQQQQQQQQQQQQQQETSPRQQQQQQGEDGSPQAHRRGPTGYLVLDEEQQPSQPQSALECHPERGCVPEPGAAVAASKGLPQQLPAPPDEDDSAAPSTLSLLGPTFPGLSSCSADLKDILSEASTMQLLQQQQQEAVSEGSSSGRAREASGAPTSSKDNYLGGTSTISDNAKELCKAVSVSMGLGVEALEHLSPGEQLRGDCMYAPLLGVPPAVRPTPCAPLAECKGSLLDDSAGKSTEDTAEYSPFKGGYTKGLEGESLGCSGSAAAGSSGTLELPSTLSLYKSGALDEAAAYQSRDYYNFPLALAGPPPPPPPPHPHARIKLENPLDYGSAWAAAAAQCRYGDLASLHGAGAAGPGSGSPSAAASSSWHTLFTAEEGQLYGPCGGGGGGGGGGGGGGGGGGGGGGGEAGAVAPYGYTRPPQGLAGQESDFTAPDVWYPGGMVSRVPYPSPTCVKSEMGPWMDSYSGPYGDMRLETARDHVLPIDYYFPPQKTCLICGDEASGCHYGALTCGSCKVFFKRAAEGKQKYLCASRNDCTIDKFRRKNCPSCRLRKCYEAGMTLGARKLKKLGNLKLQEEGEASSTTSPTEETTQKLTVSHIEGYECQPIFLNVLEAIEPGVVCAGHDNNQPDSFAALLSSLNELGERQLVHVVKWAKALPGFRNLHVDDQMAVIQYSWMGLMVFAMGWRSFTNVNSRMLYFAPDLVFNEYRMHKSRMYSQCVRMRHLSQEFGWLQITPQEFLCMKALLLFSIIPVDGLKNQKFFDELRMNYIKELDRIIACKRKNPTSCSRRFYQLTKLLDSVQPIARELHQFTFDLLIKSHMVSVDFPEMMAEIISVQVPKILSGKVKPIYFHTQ

For the compound `CNC(=N[N+](=O)[O-])NCC1CCOC1` (centres undefined), the result in [1] and in experiment [2] was inactive.
For `COC(=O)c1ccccc1S(=O)(=O)NC(=O)Nc1nc(C)cc(C)n1`, the result in experiment [3] and in experiment [4] was inactive.
Regarding `CC[N+](=O)[O-]`, the result in [3] was inactive.
On to `Nc1cc(Cl)cc(Cl)c1`, for which the compound was classed as inactive in experiment [1] and in experiment [2].
For the compound `O=S(=O)(c1ccccc1)c1ccccc1`, the result in experiment [5], in [4], in [6], in experiment [7], in experiment [8] and in [9] was inactive. For the same compound, the result in experiment [10], in experiment [11], in [12], in experiment [13], in [14] and in [15] was inactive. Moreover, the outcome in experiment [16] is “inactive”; with Decorin, DCN (gene 1634), “inactive”; in [17], “inactive”.
In the case of `O=C(CCl)c1ccccc1`, the compound was classed as inactive in [3], in experiment [5] and in experiment [4].
In the case of `CC(C)[C@@H](C(=O)O[C@@H](C#N)c1cccc(Oc2ccccc2)c1)c1ccc(Cl)cc1`, the outcome in experiment [18] was inactive.
Turning to `CCOP(=O)(OCC)Oc1ccc([N+](=O)[O-])cc1`, the compound was called inactive in [2] and in [18].
As to `CNC(=O)Oc1cc(C)c(SC)c(C)c1`, the compound was classed as inactive in experiment [19], in experiment [18], in experiment [9], in [10], in [12] and in experiment [13]. For the same compound, the outcome is “inactive” in experiment [14]; “inactive” in [15]; “inactive” in [16]; “inactive” with Decorin, DCN (gene 1634); “inactive” in experiment [17]. Besides, the concentration at half-maximal activity (AC50) in [6] is 15.6 µM (active); in [7], 10.6 µM (active); in experiment [8] it was 29.7 µM (active); in experiment [11], 20 µM (active).
Turning to `C=CC(=O)OCC(CC)CCCC` (centres undefined), the result in [6], in [7], in [8], in [9], in experiment [10] and in experiment [11] was inactive. Also, the result in experiment [12], in [13], in experiment [14], in experiment [15], in experiment [16] and in experiment [17] was inactive. Besides, the concentration at half-maximal activity (AC50) in the experiment with Decorin, DCN (gene 1634) is 0.016 µM (active).
As for `O=C(NC(=O)c1c(F)cccc1F)Nc1ccc(Oc2ccc(C(F)(F)F)cc2Cl)cc1F`, the call in [3], in experiment [5], in experiment [4] and in experiment [18] was inactive. For the same compound, in experiment [2], the AC50 is 40.8 µM (active).
Turning to `CN(C)C(=O)C(c1ccccc1)c1ccccc1`, the compound was classed as inactive in experiment [1].
As to `CC(C)CCCCCCCOP(=O)(Oc1ccccc1)Oc1ccccc1`, the AC50 in experiment [6] is 35.8 µM (active); in experiment [7], 18.9 µM (active); in [8] it was 31.3 µM (active); in experiment [9], 8.84 µM (active); in experiment [10] it was 8.98 µM (active); in experiment [11], 25.5 µM (active). The AC50 in experiment [12] is 8.22 µM (active); in [13], 26.4 µM (active); in experiment [14], 20 µM (active); in experiment [15], 12.8 µM (active); in [16] it was 5.07 µM (active); with Decorin, DCN (gene 1634), 8.75 µM (active). The AC50 in experiment [17] is 11.3 µM (active).
Take `O=P1(NCCCl)OCCCN1CCCl` (centres undefined): the compound was called inactive in experiment [5], in experiment [6], in experiment [7], in [8], in [9] and in [10]. In addition, the result in [11], in [12], in [13], in [14], in experiment [15] and in [16] was inactive. For the same compound, the outcome is “inactive” with Decorin, DCN (gene 1634) and “inactive” in experiment [17].
